FLuc modulator: inhibits or activates purified firefly luciferase, miR-21 counter-screen. purified FLuc, Km substrates, luminescence inhibition. Potency, µM (top dose mostly 57.5 µM), for inactives: at the top dose activity change, negative = inhibition, hits mostly inhibitors. 6.9% of 360,000 active. AID 588342;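 note: plate controls were vehicle for no effect and reference inhibitor for full effect; nearly all actives have a fitted effect of over 55% in size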
Target sequence (P08659 whole entry, looked up): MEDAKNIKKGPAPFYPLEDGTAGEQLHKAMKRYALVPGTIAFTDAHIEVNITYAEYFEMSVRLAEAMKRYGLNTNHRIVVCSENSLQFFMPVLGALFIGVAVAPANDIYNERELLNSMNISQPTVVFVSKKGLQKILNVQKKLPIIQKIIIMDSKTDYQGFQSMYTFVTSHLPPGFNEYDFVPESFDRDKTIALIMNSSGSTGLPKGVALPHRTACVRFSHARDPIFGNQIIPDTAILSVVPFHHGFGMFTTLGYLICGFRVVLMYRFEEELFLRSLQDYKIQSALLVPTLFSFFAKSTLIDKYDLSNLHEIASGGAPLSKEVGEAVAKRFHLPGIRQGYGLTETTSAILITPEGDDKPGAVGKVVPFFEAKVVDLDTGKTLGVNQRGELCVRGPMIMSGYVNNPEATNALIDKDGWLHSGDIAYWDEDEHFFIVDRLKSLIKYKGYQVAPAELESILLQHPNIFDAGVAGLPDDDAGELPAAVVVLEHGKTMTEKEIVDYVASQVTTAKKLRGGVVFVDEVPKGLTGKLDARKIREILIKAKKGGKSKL
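Purified P. pyralis luciferase, 10 nM final, with Km-level 10 uM D-luciferin and 10 uM ATP in 50 mM Tris acetate pH 7.5, 10 mM Mg acetate, 0.01% Tween-20, 0.05% BSA; 6-point qHTS titration about 60 µM downward; luminescence read.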
SMN2 splice up: increases expression of the SMN2 splice variant | HEK293 SMN2-luciferase splicing reporter, luminescence, 30-36 h | Potency, µM (series often up to 46.1 µM), without a hit: at the top dose activity change, positive = activation, usual class: activators | 2.8% of 210,000 active; note: % of control where 0% means no effect; nearly all actives have a fitted effect of over 55% in size
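HEK293 cells carry an SMN2 minigene-luciferase reporter in which exon 7 inclusion puts luciferase in frame. Cells were seeded at 2000 cells/well, attached for 10-12 hours, then exposed to compounds for 30-36 hours at 37C before ONE-Glo luminescence.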
ELG1 genotoxic: inducers of genotoxicity in HEK293T ELG1-luciferase cells | HEK293T ELG1-luciferase reporter, luminescence, 16 h | Potency, µM (highest dose often 46 µM), without a hit: at the top dose activity change, positive = activation, most hits filed as activators | 1.3% of 330,000 active; note: % of control where 0% means no effect; nearly all actives have a fitted effect of over 60% in size
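Reporter readout depends on ELG1 protein level, which increases with genetic stress. After 16 hr compound exposure at 37 °C, luciferase activity was quantified using ONE-Glo.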
ELG1 repair inh: ELG1-dependent DNA repair inhibition | HEK293T ELG1-luciferase reporter, luminescence, 16 h; DNA damage induced by 5-fluorouridine | Potency, µM (highest dose often 46.1 µM), without a hit: at the highest dose activity change, negative = inhibition, hits mostly inhibitors | 2.3% of 330,000 active | AID 504467; note: % is set by controls: 0 for no effect and ±100 for the full control effect; nearly all actives have a fitted effect of over 55% in size
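Quantitative HTS, concentration-response format. 2,000 cells/well co-treated with 5-fluorouridine and compound, 16 hr in 5% CO2 at 37 °C; ONE-Glo luminescence read after 30 min.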
Rab9 prom act: Rab9 promoter activation. Huh7 Rab9 promoter-luciferase reporter, luminescence, 24 h. Potency, µM (top dose mostly 9.22 µM), for inactives: top-dose activation, negative = inhibition, usual class: activators. 2.8% of 320,000 active; note: % of control where 0% means no effect; nearly all actives have a fitted effect of over 60% in size
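Cells were plated at 1500 per well in reduced-serum medium with 10% FBS and left 2 h. Compound in DMSO was then added for 24 h at 37 °C. Reporter signal was read by luminescence after 10 min with luciferase detection reagent.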
NPC1 promoter act: NPC1 promoter activation; 2.4% of 320,000 active; Potency, µM (doses to about 9.22 µM), for inactives: top-dose activation, usual class: activators; Huh7 NPC1 promoter luciferase reporter, 24 h; note: % of control where 0% means no effect; nearly all actives have a fitted effect of over 60% in size
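Huh7 cells stably carrying NPC1 promoter–luciferase, plated in Opti-MEM with 10% FBS for 2 h, were exposed to compound in DMSO for 24 h at 37 °C; luciferase reagent was added for 10 min and luminescence read.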
Active calls of the source: *; ? = inconclusive; . = no result shown; [ ] = remark or other dose. Rows were chosen to be rich in hits. Some 9.2% of all compounds tested hit in one or more screens of this group. Calls come from the whole dose curve; as a rule, active = well fitted curve in the direction sought with a large enough effect; inconclusive = small, poorly fitted or top-dose-only effect, or another doubt; inactive = no such curve, though single readings can be large; an effect the other way counts as inactive or inconclusive. Potency is the fitted concentration of half-maximal effect.

SMILES | FLuc modulator | SMN2 splice up | ELG1 genotoxic | ELG1 repair inh | Rab9 prom act | NPC1 promoter act
Cc1ccc(S(=O)(=O)N2CCOCC2)cc1NC(=O)CSc1ncccn1 | -2.3% | . | 1.5% | 23.0% | -2.0% | -2.5%
COc1ccc(CNc2ncnc3c2cnn3-c2ccc(Cl)cc2)cc1 | -5.2% | . | . | . | . | .
O=C(CCn1cccn1)Nc1ccc(Br)cc1F | -9.7% | . | . | . | . | .
O=C1N=C(N2CCOCC2)S/C1=C1\C(=O)N(Cc2ccccc2)c2ccccc21 | 0.675µM* | 27.1% | ? | ? | 1.58µM* | 2.82µM*
COc1ccc(-c2cc(C(=O)N3CCN(c4ncccn4)CC3)c3ccccc3n2)c(OC)c1 | ? | -4.6% | -5.9% | 9.2µM* | -5.7% | -0.7%
COc1cccc(NC(=O)c2ccc3c(c2)C(=O)N(CC2CCCO2)C3=O)c1 (centres undefined) | 16.9µM* | . | 3.0% | 23.9% | 0.4% | 3.1%
Cc1cc(=O)n2[nH]c(COc3ccccc3)nc2n1 | ? | 5.6% | -5.4% | 16.9% | -5.8% | 1.4%
N/C(=N\OC(=O)c1ccc([N+](=O)[O-])cc1)c1ccc(Br)cc1 | ? | . | ? | ? | 3.0% | 8.4%
Cc1cccc(CCNC(=O)c2sc3nc4n(c(=O)c3c2C)CCCC4)c1 | 13.5µM* | . | . | . | . | .
CN1CCN(C(=O)c2cnn3c(C(F)(F)F)cc(-c4cccs4)nc23)CC1 | 2.6% | 6.3% | 1.8% | 5.8µM* | -2.7% | -6.9%
Nc1ccc(S(=O)(=O)O)cn1 | 1.3% | -5.0% | -0.1% | -2.6% | -0.9% | -2.1%
Cc1ccc(C2NC(=O)c3ccccc3N2)s1 (centres undefined) | ? | 10µM* | 18.4µM* | ? | 11.2% | -2.5%
COc1ccc(C(=O)c2ccc(N(C)C)cc2)c(OC)c1 | -16.7% | 5.1% | 0.1% | ? | -20.0% | -29.9%
O=C(O)c1cccc(N/N=C/c2cccs2)c1 | 0.426µM* | 0.141µM* | ? | ? | ? | ?
COCO/C=C(\NC(C)=O)c1ccccc1 | -13.2% | . | 7.3% | ? | 0.7% | -1.8%
Cc1cccc(C(=O)Oc2ccc(/C=N/NC(=O)c3ccc(O)cc3)cc2)c1 | ? | . | 5.4% | -0.2% | 3.8% | -2.4%
CS(=O)(=O)N1CCN(c2ccc(NC(=O)c3cccnc3Cl)cc2)CC1 | -8.8% | 20.0% | 6.8% | 19.6% | ? | 2.6%
Cc1cccc(Nc2nc(-c3ccc4c(c3)OCCO4)cs2)c1 | 2.69µM* | 11.2µM* | 2.31µM* | ? | 0.891µM* | 2µM*
COC(=O)[C@@H]1Cc2c([nH]c3ccccc23)C(C)N1C(=O)c1ccccc1 (some centres undefined) | 0.4% | . | -6.3% | 11.6µM* | -1.9% | -10.0%
Clc1ccc(/C=N/Nc2nnc(-c3ncc[nH]3)c3ccccc23)cc1 | 0.849µM* | ? | -3.7% | 0.0% | 2.82µM* | 4.47µM*
N#CC1(NC(=O)CN2C(=O)NC(Cc3c[nH]c4ccccc34)C2=O)CCCCC1 (centres undefined) | . | . | 0.4% | -0.5% | . | .
O=C(Nc1nnc(SCc2ccc(F)cc2)s1)C1=COCCO1 | -16.7% | . | 1.5% | ? | 18.5% | 12.8%
O=C1/C(=C\c2ccncc2)CCc2ccccc21 | 9.53µM* | . | -12.5% | ? | -10.5% | -0.2%
Cc1cccc(Cc2c(C)nc3nc(SCc4ccccc4F)nn3c2C)c1 | -10.6% | . | . | . | . | .
O=C(O)c1ccc(N/N=C/c2ccc(OC(=O)c3cccc(Cl)c3)cc2)cc1 | 19µM* | . | -3.8% | ? | ? | ?
O=C(N/N=C/c1ccccc1[N+](=O)[O-])c1ccc2c(c1)OCCO2 | 0.239µM* | . | ? | ? | ? | 0.631µM*
CCOC(=O)c1c(NC(=O)c2ccc(C)cc2)sc2c1CC(C)(C)OC2 | -3.6% | -22.9% | -2.7% | 8.2µM* | 2.2% | -0.7%
Cc1cc(Cl)ccc1OCC(=O)Nc1ccccc1CO | 21.3µM* | 25.3% | ? | ? | 15.1% | 23.1%

Screens deposited in PubChem by National Center for Advancing Translational Sciences (NCATS).
